Most compounds without a hit are left out; they make up all but 11% or so of the library.
NPSR antag – qHTS Assay for Antagonists of the Neuropeptide S Receptor: cAMP Signal Transduction. CHO-NPSR cells, cAMP TR-FRET, antagonist mode. Q6W5P4. Potency, µM (titrated, usually from 38.3 µM), without a hit: at the top dose activity change, negative = inhibition, hits mostly inhibitors. hit rate 1% among 220,000; active = well fitted curve in the direction sought with a large enough effect; inconclusive = small, poorly fitted or top-dose-only effect, or another doubt; inactive = no such curve, though single readings can be large; an effect the other way counts as inactive or inconclusive; also: potency is read from the fitted curve at half-maximal effect; nearly all actives have a fitted effect of over 50% in size
Target sequence (Q6W5P4 whole entry, looked up): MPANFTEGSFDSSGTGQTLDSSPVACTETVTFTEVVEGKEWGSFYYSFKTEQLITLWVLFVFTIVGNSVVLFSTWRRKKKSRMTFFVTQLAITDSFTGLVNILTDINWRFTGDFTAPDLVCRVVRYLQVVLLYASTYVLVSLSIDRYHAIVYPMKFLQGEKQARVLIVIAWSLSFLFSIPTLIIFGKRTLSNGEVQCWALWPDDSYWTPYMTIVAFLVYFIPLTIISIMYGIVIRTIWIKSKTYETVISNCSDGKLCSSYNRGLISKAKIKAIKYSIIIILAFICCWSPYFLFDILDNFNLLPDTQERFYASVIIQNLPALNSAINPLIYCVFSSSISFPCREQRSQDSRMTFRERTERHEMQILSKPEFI
IMPase Li cell – qHTS Assay for Identifying the Cell-Membrane Permeable IMPase Inhibitors: Potentiation with Lithium; Potency, µM (series often up to 59.4 µM), for the others: at the highest dose activity, negative = IMPase inhibition, usual class: inhibitors; hit rate 0.35% among 210,000; AID 1457, 2008; CHO-M1 cells, IP1 TR-FRET (IP-One), carbachol + lithium; active = well fitted curve in the direction sought with a large enough effect; inconclusive = small, poorly fitted or top-dose-only effect, or another doubt; inactive = no such curve, though single readings can be large; an effect the other way counts as inactive or inconclusive;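 also: IP1 builds up when IMPase is blocked and the TR-FRET signal falls; potency is read from the fitted curve at half-maximal effect; plate controls were basal vehicle for no effect and high inhibitor control for full effect; nearly all actives have a fitted effect of over 50% in size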
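Lithium-sensitised IP1 accumulation assay; M1-expressing CHO cells treated 30 min at 37C with compound. Competitive antibody detection by time-resolved FRET followed a 10 min room-temperature lysis step.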
PNC assembly inh – High Content Assay for Compounds that inhibit the Assembly of the Perinucleolar Compartment. PC3M PTB-GFP, PNC prevalence imaging, 16 h; hits give low values. activity change (PNC), negative = inhibition, % at 10 µM. hit rate 3.1% among 140,000. AID 2417, 2010;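 active = readout at or below -70, meaning at least 70% loss of cells showing the perinucleolar compartment, a nuclear body marking cancer cells; inconclusive = readout between -30 and a set limit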;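 also: plate controls were DMSO wells for no effect and camptothecin positive control wells for full effect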
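PC3M cells stably expressing PTB-GFP, 750–1000 cells/well, treated 16 h at 37 °C with compound (23 nl of library stock), in duplicate. After paraformaldehyde fixation and Hoechst stain, imaged at 20x; PNC prevalence scored by image analysis.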
HPGD inh – qHTS Assay for Inhibitors of HPGD (15-Hydroxyprostaglandin Dehydrogenase) | purified HPGD, NADH fluorescence kinetic, PGE2 substrate | Potency, µM, for inactives: at the highest dose activity change, negative = inhibition, actives largely listed as inhibitors | AID 894, 2007 | 15-hydroxyprostaglandin dehydrogenase [NAD(+)] (Homo sapiens), P15428 | hit rate 4.3% among 150,000; also: potency is read from the fitted curve at half-maximal effect
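20 nM HPGD preincubated 15 min at room temperature with compound in 50 mM Tris-HCl pH 8, 0.01% Tween 20. Started with 1 mM NAD+ and 30 uM prostaglandin E2; NADH fluorescence (360/450 nm) read 5 times over 30-s intervals, last minus first.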
ALDH1A1 block – qHTS Assay for Inhibitors of Aldehyde Dehydrogenase 1 (ALDH1A1); Purified ALDH1A1, NADH fluorescence, propionaldehyde substrate; Potency, µM (highest dose often 75.3 µM), for inactives: top-dose activity, negative = inhibition, usual class: inhibitors; hit rate 7.3% among 220,000; Aldehyde dehydrogenase 1A1 (Homo sapiens), P00352; AID 1030, 2008;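 also: potency is read from the fitted curve at half-maximal effect; plate controls were no enzyme wells and a reference inhibitor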
IMPase inh – qHTS Assay for Identifying the Cell-Membrane Permeable IMPase Inhibitors; 120,000 tested, under 10 active; CHO-M1 cells, IP1 accumulation, HTRF TR-FRET ratio; inhibition (IP1 accumulation), % at 46.1 µM; Inositol monophosphatase 1 (Rattus norvegicus), P97697; AID 901, 2007; active = well fitted curve in the direction sought with a large enough effect in the signal ratio, not every such curve was filed as active; inconclusive = small, poorly fitted or top-dose-only effect, or a change in a side signal; inactive = no such curve, though single readings can be large or run the other way; the % refers to the signal ratio;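 also: cells stimulated with carbachol in lithium chloride buffer; plate controls were DMSO basal wells for no effect and reference inhibitor wells for full effect; higher means more IMPase inhibition seen as more IP1 and lower FRET ratio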
Target sequence (P97697 whole entry, looked up): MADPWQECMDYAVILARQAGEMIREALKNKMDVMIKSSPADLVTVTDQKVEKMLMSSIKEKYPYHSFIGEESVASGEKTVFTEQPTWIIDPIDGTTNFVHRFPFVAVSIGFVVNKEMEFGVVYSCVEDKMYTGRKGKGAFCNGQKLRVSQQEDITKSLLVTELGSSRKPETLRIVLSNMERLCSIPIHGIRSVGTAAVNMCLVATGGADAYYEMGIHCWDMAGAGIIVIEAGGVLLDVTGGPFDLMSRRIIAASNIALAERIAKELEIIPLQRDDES
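In this qHTS, compounds (final up to 46 uM) act on CHO-M1 cells that are then activated through the M1 receptor with carbachol, in pH 7.4 buffer containing 50 mM LiCl, for 30 min. IP1 accumulation is quantified by the IP-One immunoassay.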
* = called active by the depositor; [ ] = dose if it differs, or a comment. Unless noted, calls follow the shape of the dose curve; as a rule, active = well fitted inhibition curve with a large enough effect (not every such curve was filed as active); inconclusive = small, poorly fitted or top-dose-only effect, or another doubt; inactive = no such curve, though single readings can be large or run the other way. Unless noted, % is scaled to controls: 0 for no effect and ±100 for the full control effect.

Screening C=CCNC(=O)c1onc(CSc2cc(C)ccc2C)c1C(=O)O returned NPSR antag -8%[46.1 µM], IMPase Li cell 3%[38.3 µM], PNC assembly inh 45, HPGD inh -8%, ALDH1A1 block inconclusive and IMPase inh -18.
N#Cc1c(-n2ncnc2-c2ccccc2C(F)(F)F)sc2c1CCCCC2 was read as IMPase inh -11.
`CCc1ccccc1NNC(=O)c1cc(C)on1` gave NPSR antag 10% and ALDH1A1 block 7%.
Cc1ccc(-c2ccc(S(=O)(=O)NCc3ccco3)cc2)cc1 was read as NPSR antag 2%, IMPase Li cell 8% and ALDH1A1 block 12%.
`O=C(CSc1nc2c(c(=O)n1-c1ccc(Br)cc1)SCC2)NCc1ccco1` gave NPSR antag -27%[46.1 µM], IMPase Li cell 33%[38.3 µM], PNC assembly inh 29, HPGD inh -13%, ALDH1A1 block 3% and IMPase inh 3.
Screening Cc1ccc(S(=O)(=O)N2CCN(C(=O)CSc3nnnn3C)CC2)c(C)c1 returned NPSR antag -16%, IMPase Li cell 12% and ALDH1A1 block 25µM*.
For c1cncc(CNc2ccc3c(c2)OCO3)c1 the results were NPSR antag -13%[46.1 µM], IMPase Li cell 45%[38.3 µM], PNC assembly inh -8, HPGD inh -12%, ALDH1A1 block 20µM* and IMPase inh 15.
Cn1c(=O)c(C(=O)Nc2ncccc2O)c(O)c2ccccc21 was read as NPSR antag -13%[46.1 µM], IMPase Li cell 1%[38.3 µM], PNC assembly inh -13, HPGD inh 22µM*, ALDH1A1 block -5% and IMPase inh 7.
`CCn1c(CC(=O)Nc2cccc(OC)c2)nnc1SCC(=O)N1CCN(c2ccccc2)CC1` gave NPSR antag -5%[46.1 µM], IMPase Li cell 13%[38.3 µM], PNC assembly inh -85*, HPGD inh 1%, ALDH1A1 block 5% and IMPase inh -11.
For Cc1ccc(C(=O)O)cc1NC(=S)NC(=O)c1ccc(-c2ccccc2)cc1 the results were NPSR antag 59%, IMPase Li cell 8% and ALDH1A1 block 14µM*.
Screening Cc1nn(CC(=O)Nc2ccc(C(=O)N3CCCCC3)cc2)c(=O)c2ccccc12 returned NPSR antag -7%[46.1 µM], IMPase Li cell 29%[38.3 µM], PNC assembly inh -17, HPGD inh 1.1µM*, ALDH1A1 block 13µM* and IMPase inh -4.
For CC(C)CCn1c(Oc2ccc(Cl)cc2)nc2c1c(=O)n(C)c(=O)n2C the results were NPSR antag inconclusive, IMPase Li cell 14%[38.3 µM], PNC assembly inh 38, HPGD inh -8%, ALDH1A1 block 7.9µM* and IMPase inh 2.
`O=C(CC(Nc1ccc(F)cc1)C(=O)O)c1ccccc1` (configuration not stated) gave NPSR antag -17%[46.1 µM], IMPase Li cell 22%[38.3 µM], PNC assembly inh inconclusive, HPGD inh -6%, ALDH1A1 block inconclusive and IMPase inh 8.
COc1cc(CN2CCN(C(C)C)C(CCO)C2)ccc1OCc1ccccc1 (configuration not stated) was read as NPSR antag -8%, IMPase Li cell 7% and ALDH1A1 block 2%.
`S=C(c1ccc(-c2cc(Cl)ccc2Cl)o1)N1CCCCC1` gave NPSR antag -48%, IMPase Li cell 0%, PNC assembly inh inconclusive, HPGD inh 7.9µM* and ALDH1A1 block 3%.
Screening CC(/C=N/n1c(-c2cccnc2)n[nH]c1=S)=C\c1ccccc1 returned NPSR antag inconclusive, IMPase Li cell -10%[38.3 µM], PNC assembly inh 39, HPGD inh 3.2µM*, ALDH1A1 block inconclusive and IMPase inh 4.
`CCCn1nnnc1SCC(=O)c1ccc2c(c1)OCCO2` gave NPSR antag -9%[46.1 µM], IMPase Li cell 26%[38.3 µM], PNC assembly inh inconclusive, HPGD inh -24%, ALDH1A1 block 3.2µM* and IMPase inh 2.
Screening S=c1[nH]nc(-c2cc(-c3ccccc3)n[nH]2)n1/N=C/c1ccccc1 returned NPSR antag -41%.
`COc1ccccc1CN1CCCC(C(=O)N2CCCCC2)C1` (configuration not stated) gave NPSR antag 16%.
O=C(CN1C(=O)NC2(CCc3ccccc3C2)C1=O)Nc1ccc(F)cc1 (configuration not stated) was read as NPSR antag 18%, IMPase Li cell 3%, PNC assembly inh inconclusive, HPGD inh -5%, ALDH1A1 block 24% and IMPase inh -8.
For Clc1ccc(-c2ccc(C=Nc3ccc(N4CCOCC4)cc3)o2)c(Cl)c1 the results were NPSR antag -6%, IMPase Li cell -11% and ALDH1A1 block -4%.
Screening O/N=C/c1cc(Br)cc(Br)c1OCc1ccccc1 returned NPSR antag -22%[46.1 µM], IMPase Li cell 9%[38.3 µM], PNC assembly inh 17, HPGD inh 14µM*, ALDH1A1 block 11% and IMPase inh -2.
Screening Cc1ccc(C2c3sc(=O)[nH]c3SC3C4CC(C5C(=O)N(C(C)C(=O)O)C(=O)C45)C23)cc1 (configuration not stated) returned NPSR antag 14%, IMPase Li cell 22%, PNC assembly inh -90*, HPGD inh -2% and ALDH1A1 block inconclusive.
`CN(C)/C(=N\O)c1c(Cl)cccc1Cl` gave NPSR antag -1% and ALDH1A1 block 4%.
COc1ccccc1Nc1nc(N)nc(CN2CCC(C)CC2)n1 was read as NPSR antag 16%, IMPase Li cell 1% and ALDH1A1 block 8%.
Screening COC(=O)c1ccccc1NC(=O)CSc1ncccn1 returned NPSR antag -3%.
Cc1ccc(NC(=O)CSC2=NN3CCCC(=O)N=C3S2)c(C)c1 was read as NPSR antag 1%, IMPase Li cell 0% and ALDH1A1 block inconclusive.
For O=C(CCC1CCCN(C(=O)Cc2cccc(F)c2)C1)N1CCN(c2ccccn2)CC1 (configuration not stated) the results were NPSR antag -9%, IMPase Li cell -3% and ALDH1A1 block -9%.
